Potency data for 7 compounds are collected here from PubChem BioAssay (Tox21).

Experiment [1] is described as follows: Nuclear factor erythroid 2-related factor 2/antioxidant responsive element (Nrf2/ARE) small molecule agonists: qHTS cell viability counter screen in human keratinocytes (AID 1919968; active means well fitted cell-killing curve with a large enough effect in the repeat runs; further: nearly all actives have a fitted effect of over 55% in size). The procedure, abridged: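 CellTiter-Fluor fluorescence, read 1 h after reagent, gave viability in the same wells as the ARE-luciferase assay. KeratinoSens cells (1,500/well) had 23 h compound exposure at 37 C/5% CO2 following 5 h plating.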

A short description of experiment [2]: Nuclear factor erythroid 2-related factor 2/antioxidant responsive element (Nrf2/ARE) small molecule agonists: luciferase reporter gene qHTS assay in human keratinocytes (AID 1919969). Further: nearly all actives have a fitted effect of over 35% in size. Further: potency means the concentration at half of the fitted maximal effect. Background: In a reporter assay the amount or activity of a reporter protein is the signal.
Experiment [3] concerns the target Gonadotropin-releasing hormone receptor (Homo sapiens) (UniProt P30968). The experiment is described as follows: Human gonadotropin-releasing hormone receptor (GnRHR) small molecule agonists, calcium flux assay in GnRHR-HEK293 cells (AID 1920063). Further: nearly all actives have a fitted effect of over 35% in size. The procedure, abridged:
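Agonist mode: compounds at 15 concentrations, in triplicate, went onto calcium dye-loaded GnRHR-HEK293 cells. Intracellular calcium was then followed as 480/540 nm fluorescence at 1 s intervals over 3 min.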
(In general: Calcium assays in cells follow changes in intracellular calcium, usually with a dye or a luminescent sensor.)

The nature of experiment [4]: G protein-coupled receptor (GPCR) small molecule agonists, calcium flux assay: HEK293 wild type cell line counter screen (AID 1920065). The procedure, abridged: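 Calcium flux counter screen: compound added in agonist mode at 15 concentrations in triplicate to dye-loaded parental HEK293 cells. Fluorescence (480/540) read kinetically for 3 min; ATP served as positive control.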

A short description of experiment [5]: p53 small molecule agonists, cell-based qHTS assay with human liver microsomes (AID 1963577). The procedure, abridged: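 p53RE-bla cells, 4,000/well, compound added after 5 h, with human liver microsomes 0.5 mg/mL and NADPH 0.5 mg/mL final; 16 h at 37 C, then LiveBLAzer 2 h RT, fluorescence.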
A general note: Quantitative high-throughput screening tests each substance at several concentrations.

A short description of experiment [6]: p53 small molecule agonists, cell-based qHTS assay with human liver microsomes: qHTS cell viability counter screen (AID 1963579). Further: nearly all actives have a fitted effect of over 45% in size. The procedure, abridged: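 p53RE-bla cells, 4,000/well, dosed 5 hours after plating, with human liver microsomes (0.5 mg/mL final) plus NADPH (0.5 mg/mL final), 16 hours at 37 C. Viability read as CellTiter-Glo luminescence after 30 min at room temperature.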

Experiment [7] in a line: p53 small molecule agonists, cell-based qHTS assay with rat liver microsomes: qHTS cell viability counter screen (AID 1963580). Further: nearly all actives have a fitted effect of over 45% in size. The gist of the method: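 Cytotoxicity counter screen: intracellular ATP read by CellTiter-Glo luminescence in the p53 reporter wells. HCT-116 p53RE-bla cells were treated for 16 h at 37 C alongside rat liver microsomes and NADPH, each 0.5 mg/mL final.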

Experiment [8] is described as follows: p53 small molecule agonists, cell-based qHTS assay: qHTS cell viability counter screen (AID 1963581). Further: nearly all actives have a fitted effect of over 45% in size. The gist of the method: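 Counter screen read by CellTiter-Glo luminescence (ATP content, 30 min at room temperature), run in the same wells as the beta-lactamase reporter read. HCT-116 p53RE-bla cells saw compounds for 16 h at 37 C.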
The target of experiment [9] is Beta-2 adrenergic receptor (Homo sapiens) (UniProt P07550). Nature of the experiment: Adrenergic beta2 receptor (ADRB2) small molecule antagonists, cell-based qHTS assay (AID 1963592). Further: series mostly up to about 92 µM; nearly all actives have a fitted effect of over 50% in size. The gist of the method: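 Assay format: CHO-ADRB2 cells, 18-20hr seeding at 37C/5% CO2, then compound plus 1nM isoproterenol agonist mix for 0.5hr RT. Homogeneous time-resolved fluorescence cAMP detection after 1hr, expressed as 665/615 nm ratio.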

Experiment [10] has the same target. The experiment is described as follows: Adrenergic beta2 receptor (ADRB2) small molecule agonists, cell-based qHTS assay (AID 1963593).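 Further: CHO cells stably overexpressing human ADRB2.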 The procedure, abridged:
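CHO cells stably over-expressing ADRB2 were plated overnight at 37C, then dosed with compounds plus a stimulation mix containing 100uM IBMX and 25uM Ro-20-1724 for 0.5hr at room temperature. cAMP was measured by HTRF competition, 1hr.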

The target of experiment [11] is D(2) dopamine receptor (Homo sapiens) (UniProt P14416). Nature of the experiment: Dopamine D2 receptor (DRD2) small molecule antagonists, cell-based qHTS assay (AID 1963595; active means well fitted inhibition curve with a large enough effect in the signal ratio in the repeat runs, with a control signal flat; the % refers to the signal ratio). The procedure, abridged:
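Cells were plated and grown for 24 h at 37 °C. Ro20-1724 (0.1 mM final) went in first, then compound for 10 min. NKH477 (200 nM) with quinpirole (12 nM) followed for 30 min at RT, then HTRF detection reagents for 1 h.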

The nature of experiment [12]: p53 small molecule agonists, cell-based qHTS assay with rat liver microsomes (AID 1963578). The procedure, abridged: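 p53RE-bla cells, 4,000/well, pre-incubated 5 h, then given compounds plus rat liver microsomes (0.5 mg/mL final) and NADPH (0.5 mg/mL final). Incubation 16 h at 37 C; beta-lactamase reporter read by LiveBLAzer fluorescence after 2 h at room temperature.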

A short description of experiment [13]: p53 small molecule agonists, cell-based qHTS assay (AID 1963582; active means well fitted activation curve with a large enough effect in the signal ratio in the repeat runs, not every such curve was filed as active; the % refers to the signal ratio). The gist of the method: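 Read-out is beta-lactamase FRET fluorescence after 2 h at room temperature with LiveBLAzer B/G substrate. p53 response element-bla cells were treated 16 h at 37 C with compounds in DMSO, added 5 h after seeding.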
The target in experiment [14] is 5-hydroxytryptamine receptor 2A (Homo sapiens) (UniProt P28223). Nature of the experiment: 5-hydroxytryptamine receptor 2A (HTR2A) small molecule antagonists, cell-based qHTS assay (AID 1963586). Further: nearly all actives have a fitted effect of over 45% in size. The procedure, abridged: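 CHO cells stably expressing human HTR2A were plated for 18 h at 37 C, then loaded with calcium dye for 1 h. Compounds were preincubated 5 min at room temperature before DOI (4 nM solution) was added. Kinetic fluorescence was read for 3 min.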

Experiment [15] has the same target. Nature of the experiment: 5-hydroxytryptamine receptor 2A (HTR2A) small molecule agonists, cell-based qHTS assay (AID 1963587). Further: nearly all actives have a fitted effect of over 30% in size. The procedure, abridged:
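Kinetic calcium-flux fluorescence (2 min, 1 sec intervals) after compound addition in agonist mode. HTR2A-CHO cells were cultured 18 h, then dye-loaded 1 h at 37 C.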

Experiment [16] deals with Muscarinic acetylcholine receptor M1 (Homo sapiens) (UniProt P11229). Nature of the experiment: Cholinergic receptor muscarinic 1 (CHRM1) small molecule antagonists, cell-based qHTS assay (AID 1963588). Further: nearly all actives have a fitted effect of over 40% in size. The procedure, abridged: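 Compounds were tested at 15 concentrations in three independent runs. Dye-loaded CHRM1-CHO cells were exposed 5 min at room temperature before stimulation by acetylcholine added at 50nM. Intracellular calcium was read kinetically on FDSS for 3 min.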

Experiment [17] has the same target. Nature of the experiment: Cholinergic receptor muscarinic 1 (CHRM1) small molecule agonists, cell-based qHTS assay (AID 1963589). Further: nearly all actives have a fitted effect of over 35% in size. The procedure, abridged: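 Agonist-mode calcium-flux screen: compounds at 15 concentrations, three independent runs, were pin-transferred onto dye-loaded human CHRM1-CHO cells. Fluorescence was then recorded kinetically every second over minutes.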

A short description of experiment [18]: cAMP Responsive Elements (CRE) small molecule agonists, cell-based qHTS assay (AID 1963590). The gist of the method:
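Agonist mode: compound added to CRE-bla HEK 293T cells (2,000/well, 18 h after plating) for 3 h at 37 C/5% CO2. Reporter activity detected via FRET beta-lactamase substrate, 2 h room-temperature loading.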

Experiment [19] is described as follows: cAMP Responsive Elements (CRE) small molecule antagonists, cell-based qHTS assay (AID 1963591; active means well fitted inhibition curve with a large enough effect in the signal ratio in the repeat runs, not every such curve was filed as active; the % refers to the signal ratio). The procedure, abridged: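 Antagonist mode: compounds are added alongside the adenylyl cyclase activator NKH477 (0.25 uM final) to CRE-bla HEK293T cells for 3 h. LiveBLAzer FRET substrate, 2 h at room temperature, reports bla expression.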
Experiment [20] addresses D(2) dopamine receptor (Homo sapiens) (UniProt P14416). Nature of the experiment: Dopamine D2 receptor (DRD2) small molecule agonists, cell-based qHTS assay (AID 1963594). Further: nearly all actives have a fitted effect of over 35% in size. The procedure, abridged:
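cAMP accumulation in DRD2-HEK293 cells measured by HTRF after 1 h detection; compounds added 10 min before NKH477 (200nM […]) forskolin-analogue stimulation, 30 min at room temperature, with Ro20-1724 present at 0.1 mM final.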

The structures appear in SMILES notation. Several values for one entry are separate records, joined by “and”; a condition that tells them apart may be missing. Equal values may be shown once. Results filed as inconclusive are left out. Activity calls are given as the source filed them. Unless noted, the call rests on the fitted dose curve.

Sequence of Muscarinic acetylcholine receptor M1 (Homo sapiens) (P11229 whole entry, looked up): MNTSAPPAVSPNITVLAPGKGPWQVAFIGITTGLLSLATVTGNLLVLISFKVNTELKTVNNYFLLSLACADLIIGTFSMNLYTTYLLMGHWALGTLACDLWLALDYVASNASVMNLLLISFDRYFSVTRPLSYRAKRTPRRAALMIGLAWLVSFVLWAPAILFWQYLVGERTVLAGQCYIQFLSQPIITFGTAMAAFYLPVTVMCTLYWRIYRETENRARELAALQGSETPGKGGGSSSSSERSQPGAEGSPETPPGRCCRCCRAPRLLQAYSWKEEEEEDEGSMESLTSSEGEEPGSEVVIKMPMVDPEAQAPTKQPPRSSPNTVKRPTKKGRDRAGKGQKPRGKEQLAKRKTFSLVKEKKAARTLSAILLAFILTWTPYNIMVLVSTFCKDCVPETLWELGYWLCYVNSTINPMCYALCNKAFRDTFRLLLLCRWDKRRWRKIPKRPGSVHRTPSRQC
Sequence of Gonadotropin-releasing hormone receptor (Homo sapiens) (P30968 whole entry, looked up): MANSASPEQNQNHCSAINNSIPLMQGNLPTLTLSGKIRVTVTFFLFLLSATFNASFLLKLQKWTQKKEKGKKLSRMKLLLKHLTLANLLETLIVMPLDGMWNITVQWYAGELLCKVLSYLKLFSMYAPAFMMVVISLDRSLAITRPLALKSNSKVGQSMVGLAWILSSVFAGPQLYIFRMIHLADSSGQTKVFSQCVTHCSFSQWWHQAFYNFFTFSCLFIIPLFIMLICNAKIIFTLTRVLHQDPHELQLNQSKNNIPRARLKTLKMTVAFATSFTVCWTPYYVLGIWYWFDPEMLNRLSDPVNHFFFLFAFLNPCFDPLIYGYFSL
Sequence of D(2) dopamine receptor (Homo sapiens) (P14416 whole entry, looked up): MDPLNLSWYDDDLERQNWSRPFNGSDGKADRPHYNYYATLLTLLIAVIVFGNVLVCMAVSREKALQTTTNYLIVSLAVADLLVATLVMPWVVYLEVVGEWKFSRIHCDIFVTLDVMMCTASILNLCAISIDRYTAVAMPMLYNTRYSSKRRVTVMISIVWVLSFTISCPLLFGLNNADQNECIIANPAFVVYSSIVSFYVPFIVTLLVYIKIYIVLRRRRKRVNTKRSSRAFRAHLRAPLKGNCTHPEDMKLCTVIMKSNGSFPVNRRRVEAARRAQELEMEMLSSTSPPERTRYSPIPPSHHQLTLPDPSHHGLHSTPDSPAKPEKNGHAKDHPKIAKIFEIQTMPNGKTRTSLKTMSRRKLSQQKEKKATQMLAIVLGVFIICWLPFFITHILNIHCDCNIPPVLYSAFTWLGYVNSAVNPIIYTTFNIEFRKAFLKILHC
Sequence of Beta-2 adrenergic receptor (Homo sapiens) (P07550 whole entry, looked up): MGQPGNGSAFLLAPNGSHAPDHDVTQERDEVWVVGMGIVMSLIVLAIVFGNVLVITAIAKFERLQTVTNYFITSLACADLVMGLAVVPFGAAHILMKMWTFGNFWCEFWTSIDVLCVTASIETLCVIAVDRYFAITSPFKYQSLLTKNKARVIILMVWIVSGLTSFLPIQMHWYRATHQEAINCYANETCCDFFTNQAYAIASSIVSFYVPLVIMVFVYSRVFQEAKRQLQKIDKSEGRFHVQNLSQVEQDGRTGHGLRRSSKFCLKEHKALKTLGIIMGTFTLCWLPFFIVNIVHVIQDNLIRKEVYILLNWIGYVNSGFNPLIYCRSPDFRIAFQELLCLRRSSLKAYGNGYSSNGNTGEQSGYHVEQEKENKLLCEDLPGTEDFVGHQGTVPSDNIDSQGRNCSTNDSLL
Sequence of 5-hydroxytryptamine receptor 2A (Homo sapiens) (P28223 whole entry, looked up): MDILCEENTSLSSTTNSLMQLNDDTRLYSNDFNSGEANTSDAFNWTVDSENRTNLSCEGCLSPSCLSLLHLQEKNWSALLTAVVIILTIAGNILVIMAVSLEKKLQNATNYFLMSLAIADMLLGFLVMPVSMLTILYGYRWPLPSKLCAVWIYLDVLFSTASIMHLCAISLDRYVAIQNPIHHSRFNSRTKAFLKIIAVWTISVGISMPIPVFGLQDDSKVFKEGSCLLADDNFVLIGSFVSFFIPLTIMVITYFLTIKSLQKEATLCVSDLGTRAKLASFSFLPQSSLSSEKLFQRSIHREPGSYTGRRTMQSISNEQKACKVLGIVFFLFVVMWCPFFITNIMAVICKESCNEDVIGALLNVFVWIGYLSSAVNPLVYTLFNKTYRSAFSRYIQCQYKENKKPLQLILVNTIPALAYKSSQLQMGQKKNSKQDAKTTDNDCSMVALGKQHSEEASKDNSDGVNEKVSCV

Take `CC(=O)Oc1ccc(C(c2ccc(OC(C)=O)cc2)c2ccccn2)cc1`: the Potency result in experiment [1], in experiment [3], in experiment [4], in experiment [5], in [6] and in experiment [7] was “inactive” in each case. For the same compound, the Potency entry in experiment [8], in experiment [9], in [10] and in experiment [11] was “inactive” in each case. Also, the Potency in experiment [2] is 121 nM (active) and 841 nM (active).
On to `CCCCCCCCCC`, for which the Potency entry in experiment [1], in [2], in experiment [3], in experiment [5], in [12] and in experiment [6] was “inactive” in each case. In addition, the Potency entry in experiment [7], in [8], in [13], in [14], in experiment [15] and in [16] was “inactive” in each case. The Potency result in experiment [17], in experiment [18], in [19], in experiment [9], in experiment [10] and in experiment [11] was “inactive” in each case.
As for `CC(C)(N)CO`, the Potency entry in [1], in experiment [2], in experiment [3], in experiment [5], in experiment [6] and in [7] was “inactive” each time. Moreover, the Potency entry in experiment [8], in experiment [13], in experiment [14], in experiment [15], in experiment [16] and in experiment [17] was “inactive” throughout. The Potency result in [19], in [9], in experiment [20] and in [11] was “inactive” in each case.
`CC(C)[N+](C)(CCOC(=O)C1c2ccccc2Oc2ccccc21)C(C)C`: the Potency result in experiment [1], in experiment [2], in experiment [3], in [4], in [12] and in [6] was “inactive” in each case. The Potency result in experiment [7], in experiment [8], in experiment [13], in experiment [14], in [15] and in experiment [16] was “inactive” in each case. For the same compound, the Potency entry in experiment [17], in [18], in experiment [9], in experiment [10], in [20] and in experiment [11] was “inactive” each time.
`Cc1cccc(C(=O)O)c1`: the Potency result in [1], in experiment [2], in experiment [3], in experiment [4], in experiment [5] and in experiment [6] was “inactive” each time. Moreover, the Potency result in experiment [7], in experiment [8], in experiment [13], in experiment [14], in experiment [15] and in experiment [17] was “inactive” each time. The Potency entry in experiment [18], in experiment [19], in experiment [9], in experiment [10], in [20] and in experiment [11] was “inactive” each time.
In the case of `O=C=Nc1ccc(Cc2ccc(N=C=O)cc2)cc1`, the Potency result in experiment [1], in experiment [2], in experiment [4], in experiment [5], in experiment [12] and in experiment [6] was “inactive” in each case. In addition, the Potency result in experiment [7], in experiment [8], in experiment [13], in experiment [14], in experiment [15] and in experiment [16] was “inactive” each time. The Potency entry in experiment [17], in experiment [18], in [19], in experiment [9], in experiment [20] and in [11] was “inactive” in each case.
On to `CC(C)=CCCC(C)CCO` (configuration not stated), for which the Potency entry in experiment [1], in [2], in [4], in experiment [5], in [12] and in experiment [6] was “inactive” each time. The Potency entry in experiment [7], in [8], in experiment [13], in [14], in experiment [15] and in experiment [16] was “inactive” each time. For the same compound, the Potency entry in experiment [17], in experiment [18], in experiment [19], in [9], in experiment [20] and in experiment [11] was “inactive” throughout.
